From PubChem BioAssay AID743286 (National Center for Advancing Translational Sciences (NCATS), 2014)
The campaign covered roughly 1,100 compounds. About 340 (31%) were called active. Inconclusive results (about 40%) are left out. The list is a sample of the results. A number with no mark means an inactive call. Calls follow the shape of the dose curve; as a rule, active = well fitted inhibition curve with a large enough effect; inconclusive = small, poorly fitted or top-dose-only effect; inactive = flat fitted curve, though single readings scatter.

Each compound was assayed against Phosphatidylinositol 5-phosphate 4-kinase type-2 alpha (Homo sapiens) (UniProt P48426) (assay: qHTS for Inhibitors of PI5P4K: Confirmation in Primary Assay). Settings: PI5P4Kalpha enzyme, ADP-Glo luminescence, 60 min; series mostly up to 76.9 µM; activity change, negative = inhibition: at the top concentration.
Sequence of Phosphatidylinositol 5-phosphate 4-kinase type-2 alpha (Homo sapiens) (P48426 whole entry, looked up, canonical isoform): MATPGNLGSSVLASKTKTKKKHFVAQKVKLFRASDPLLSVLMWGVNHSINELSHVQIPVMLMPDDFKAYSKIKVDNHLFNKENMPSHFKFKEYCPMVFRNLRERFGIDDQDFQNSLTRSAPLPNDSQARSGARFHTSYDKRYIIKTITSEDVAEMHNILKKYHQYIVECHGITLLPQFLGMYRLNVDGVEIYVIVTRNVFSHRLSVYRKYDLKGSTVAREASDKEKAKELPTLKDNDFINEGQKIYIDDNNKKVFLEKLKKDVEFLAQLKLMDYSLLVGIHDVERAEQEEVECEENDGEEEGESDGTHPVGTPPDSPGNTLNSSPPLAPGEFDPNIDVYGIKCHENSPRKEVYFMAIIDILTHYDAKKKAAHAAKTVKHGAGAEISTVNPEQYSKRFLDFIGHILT
Source text: In addition to finding PI5P, we discovered the type II phosphatidylinositol 5-phosphate 4-kinase (PI5P4K) family (alpha, beta, gamma isoforms) that catalyze the conversion of PI5P to PI(4,5)P2. Alternatively, PI(4,5)P2 can also be synthesized through phosphatidylinositol-4-phosphate (PI4P) by the type I phosphatidylinositol 4-phosphate 5-kinases (PI4P5K). These PI5P4K enzymes therefore represent one way by which cells can regulate endogenous PI5P levels and play important roles in insulin signaling and in stress responses. […] A qHTS PI5P4K-alpha ADP-Glo assay was developed to identify specific modulators of human PI5P4K, phosphatidylinositol-5-phosphate 4-kinase (Type II PIPK). This assay was screened against the MLSMR containing ~400,000 small molecules (PubChem AID 652105). To confirm that the hits were not interacting with the detection enzyme system, a 1536-well counterscreen against the ADP-Glo kit (Promega) was utilized, as described in Davis et al., 2013 [1]. Davis et al., PLoS One. 2013;8(1):e54127. NIH Chemical Genomics Center [NCGC] NIH Molecular Libraries Probe Centers Network [MLPCN] MLPCN Grant: MH096575 Assay Submitter (PI): Atsuo Sasaki, Beth Israel Deaconess Medical Center
2 microL of PI5P4Kalpha/substrate buffer (columns 1-2, 5-48) are dispensed into Greiner white solid bottom 1536-well assay plates; column 3 receives only PI5P4Kalpha buffer as 0x substrate controls; column 4 receives only substrate buffer as 0x PI5P4Kalpha controls. Final assay buffer consists of 0.038 M HEPES pH 7.4, 0.28 mM EGTA, 0.1% CHAPS, and 5% DMSO (final concentration). Compounds are then transferred via Kalypsys pin tool equipped with 1536-pin array (10 nL slotted pins, V&P Scientific, San Diego, CA). Following addition of compound, 1 microL of ATP (5 microM final concentration, all columns) is added to initiate the reaction. ATP is diluted in an assay buffer consisting of 0.02 M HEPES pH 7.4, 60 mM MgCl2, 15 microM ATP, and 0.1% CHAPS. The plates are then incubated at room temperature for 60 minutes. ADP-Glo reagent 1 is added (2 microL) and plates incubated for 45 minutes, before ADP-Glo reagent 2 (4 microL) is added and plates incubated for 30 minutes. They are then transferred to a ViewLux high-throughput CCD imager (PerkinElmer) wherein single end-point measurements of luminescence are acquired using a clear filter.
Also: nearly all actives have a fitted effect of over 65% in size.
Potency is read from the fitted curve at half-maximal effect.

SMILES	Potency	activity change, negative = inhibition [%]
O=C(c1ccc2nc(-c3ccco3)c(-c3ccco3)nc2c1)N1CCN(c2ncccn2)CC1	12.6 µM (active)	–
COc1ccc(C(C(=O)NC2CCCC2)N(C(=O)c2snc(C(N)=O)c2N)c2cccc(O)c2)cc1 (stereo not given)	–	-27.8
O=C(CSc1nc2c(cnn2-c2cccc(Cl)c2)c(=O)[nH]1)NCC1CCCO1 (stereo not given)	–	-21
NS(=O)(=O)c1ccc2c(c1)C1C=CCC1C(C1CC=CCC1)N2 (stereo not given)	28.2 µM (active)	–
CCOC(=O)N1CCN(C(=O)CCS(=O)(=O)c2ccc3c(c2)CCN3C(=O)CC)CC1	–	4.08
N#Cc1c(SCC(=O)Nc2nncs2)sc2c(O)cc(=O)[nH]c12	8.91 µM (active)	–
CC(C)C(=O)Nc1ccccc1N1CCN(S(C)(=O)=O)CC1	–	-0.34
O=C(NCCCCc1ccccc1)c1cccc(NC(=O)C2CC2)c1	–	-6.66
CN1CCN(C(c2ccccc2)c2ccc(Cl)cc2)CC1 (stereo not given)	–	-13.3
CCS(=O)(=O)Nc1ccc(-c2nc3cccnc3s2)cc1	22.4 µM (active)	–
Cc1cnc(NC(=O)CSc2c(Cl)cccc2Cl)s1	–	-18.7
CCCCOc1ccc(S(=O)(=O)NC(=O)C2(C)CCN2C(=O)CCc2ccccc2)cc1 (stereo not given)	–	2.58
Cc1ccc(-c2csc3ncnc(NCCC(=O)O)c23)cc1C	14.1 µM (active)	–
N=c1oc2ccc3ccccc3c2cc1C(N)=S	–	-20.2
CN1CCN(S(=O)(=O)c2ccc(N3CCc4ccccc4C3)nc2)CC1	–	-1.8
COc1cc(C(=O)Nc2scc(-c3ccc(C)cc3)c2C(=O)O)cc(OC)c1OC	3.55 µM (active)	–
c1ccc(-c2cc3nc(NCC4CC4)nc(NCC4CCCCC4)c3s2)cc1	20 µM (active)	–
O=C(CCNS(=O)(=O)c1ccc(Br)s1)NCc1ccccc1Cl	–	5.56
Cc1ccc2cc(CCl)c(Cl)nc2c1	–	-0.529
NS(=O)(=O)c1ccc(NC(=O)c2ccc(S(=O)(=O)N3CCc4ccccc43)cc2)cc1	14.1 µM (active)	–
Cc1cc(C(=O)OCC(=O)Nc2cc(S(=O)(=O)N3CCOCC3)ccc2Cl)c(C)o1	–	-0.657
c1ccc2c(CCNc3ncnc4nc[nH]c34)c[nH]c2c1	17.8 µM (active)	–
COc1cccc(NC(=O)CN(C)C(=O)c2cc(-c3ccco3)nc3ccccc23)c1	15.8 µM (active)	–
O=C(CSc1nc(-c2ccccc2)cc(=O)[nH]1)N1CCc2ccccc21	–	1.95
CC(=O)c1ccc(NC(=O)c2cnn3ccccc23)cc1	3.55 µM (active)	–

SMILES	Potency	activity change, negative = inhibition [%]
CCN(CC)C(=O)COC(=O)c1cc(-c2ccco2)nc2ccccc12	12.6 µM (active)	–
CCOc1ccc(Cl)cc1S(=O)(=O)n1cnc2ccccc21	–	11
CCNC(=O)c1ccccc1SCC(=O)Nc1ccc(F)cc1	–	1.84
Nc1cc(-c2ccncc2)c[nH]c1=O	–	-15.9
CN(C)C(=O)c1ccc(NC(=O)COC(=O)C2=COCCO2)cc1	–	-3.35
O=C(CSc1nc2[nH]c(=O)cc(O)c2s1)Nc1ccc(Cl)c(C(F)(F)F)c1	–	-29.7
Cc1cc(C)c2nc(-c3ccccn3)cc(C(=O)Nc3ccc(S(=O)(=O)Nc4onc(C)c4C)cc3)c2c1	8.91 µM (active)	–
Cc1cccc(C)c1NC(=O)C(c1ccccc1)n1c(=O)c(-c2ccco2)nc2ccccc21 (stereo not given)	–	-24.1
CCOC(=O)C1CCCN(C(=O)c2ccc(F)c(C)c2)CC1 (stereo not given)	–	3.34
COc1ccc(C(=O)N2CCC2(C)C(=O)O)cc1F (stereo not given)	–	-4.7
C[C@H](CO)N1C[C@H](C)[C@@H](CN(C)S(=O)(=O)c2ccc3c(c2)OCCCO3)OCc2cnnn2CCCC1=O	–	0.696
Cc1ccc(CSCC(=O)N2CCOCC2)cc1	–	6.55
COc1cc(Cn2c3ccc(NC(=O)CCc4ccccc4)cc3c(=O)n2C)ccc1F	–	-2.41
Cc1cccc(N=c2oc3cc(O)ccc3cc2C(N)=O)c1	14.1 µM (active)	–
Cc1ccc(NC(=O)CN(C)C(=O)c2cc(-c3ccco3)nc3ccccc23)cc1	8.91 µM (active)	–
CCN(CC(=O)Nc1ccc(OC)cc1)C(=O)c1ccc([N+](=O)[O-])cc1	–	-0.54
O=C(CSC1=NCCS1)NCc1ccco1	–	-2.33
N#Cc1c(SCC(=O)Nc2nccs2)sc2c(O)cc(=O)[nH]c12	15.8 µM (active)	–
CCN(CC)C(=O)c1[nH]cnc1C(=O)Nc1ccc(OC)cc1	–	-2.48
NC(=S)c1cc2ccc(O)cc2oc1=O	14.1 µM (active)	–
CC(Oc1ccc(F)cc1)C(=O)N1CCN(c2ncccn2)CC1 (stereo not given)	–	0.356
CCC(C)n1c(SCC(=O)Nc2ccc3[nH]c(=O)[nH]c3c2)nc2ccccc2c1=O (stereo not given)	–	-23.7
Cc1nc2ccccc2nc1OCC(=O)NCc1ccc2c(c1)OCO2	–	-6.61
O=C(NCC1CCCCC1)c1cccc([N+](=O)[O-])c1	–	-1.06
Cc1ccc(NC(=O)c2cccc(C(=O)Nc3ccc(C)cc3C(=O)O)c2)c(C(=O)O)c1	8.91 µM (active)	–
